High-throughput results: PubChem BioAssay, several laboratories
ABHD5 PLIN5 PPI – inhibitors of human ABHD5-perilipin-5 interaction; Q00G26+Q8WTS1; inhibition, % at 4 µM; AID 602281; Split G. princeps luciferase complementation, luminescence, 4 h; 360,000 compounds, 0.78% hits;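 active = inhibition above the mean inhibition across every tested compound plus 3 SD, cut at about 22% in these data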;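 note: 0% = DMSO only wells and the 100% control is not disclosed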
Target sequence (Q00G26 whole entry, looked up): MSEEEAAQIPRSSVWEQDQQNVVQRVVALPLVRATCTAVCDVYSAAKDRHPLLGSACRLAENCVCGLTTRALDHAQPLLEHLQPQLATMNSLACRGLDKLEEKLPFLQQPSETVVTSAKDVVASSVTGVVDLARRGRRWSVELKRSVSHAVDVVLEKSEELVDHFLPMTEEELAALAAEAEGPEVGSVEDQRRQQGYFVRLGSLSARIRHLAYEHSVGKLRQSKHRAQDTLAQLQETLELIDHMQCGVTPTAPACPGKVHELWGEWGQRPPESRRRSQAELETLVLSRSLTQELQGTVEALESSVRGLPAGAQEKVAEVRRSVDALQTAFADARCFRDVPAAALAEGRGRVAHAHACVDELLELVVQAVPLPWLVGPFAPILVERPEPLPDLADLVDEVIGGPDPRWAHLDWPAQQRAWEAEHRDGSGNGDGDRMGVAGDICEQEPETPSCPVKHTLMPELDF
Target sequence (Q8WTS1 whole entry, looked up): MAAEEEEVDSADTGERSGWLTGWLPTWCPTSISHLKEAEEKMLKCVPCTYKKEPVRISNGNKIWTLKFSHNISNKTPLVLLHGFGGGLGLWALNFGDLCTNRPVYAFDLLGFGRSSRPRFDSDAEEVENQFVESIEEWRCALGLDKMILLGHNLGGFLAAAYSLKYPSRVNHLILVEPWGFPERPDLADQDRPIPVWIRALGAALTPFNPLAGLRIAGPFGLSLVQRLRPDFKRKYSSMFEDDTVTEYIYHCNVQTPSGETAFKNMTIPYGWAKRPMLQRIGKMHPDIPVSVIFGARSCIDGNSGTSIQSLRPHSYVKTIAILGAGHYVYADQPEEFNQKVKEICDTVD
TLR9-MyD88 block – inhibitors of human TLR9-MyD88 binding | Q9NR96+Q99836 | inhibition, % at 4.98 µM | CHO BLA complementation TLR9-MyD88, CCF4 FRET ratio | 340,000 compounds, 0.21% hits;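 active = inhibition above the mean over all tested compounds plus 3 SD, cut at about 21% in these data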;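 note: 0% = DMSO only wells and 100% = clavulanate BLA inhibitor control wells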
B2AR ag – human beta-2 adrenergic receptor agonism by FAP; AID 504454; Am2.2-beta2AR cells, FAP receptor internalization, flow cytometry; response, % (concentration not given with the values); P07550; 340,000 compounds, 0.43% hits;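 active = response above a set limit, near 3 SD of response in nonfluorescent compounds, cut at about 42% in these data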
NOD2-RIPK2 inh – inhibitors of human NOD2-RIPK2 interaction; O43353; CHO BLA complementation NOD2-RIPK2, CCF4 ratio; inhibition, % at 4.98 µM; 360,000 compounds, 0.38% hits; AID 624267; in the data active = inhibition above about 21%;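 note: 0% = vehicle only and 100% = reference blocker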
TLR4-MyD88 BLA – blocks binding of human TLR4 to MyD88 | O00206+Q99836 | HeLa CL3-4 TLR4/MyD88 BLA complementation, FRET ratio | inhibition, % at 8.4 µM | 200,000 compounds, 0.18% hits | AID 861; in the data active = inhibition above about 25%;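 note: 0% = vehicle and 100% = reference inhibitor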
NTR1 ag – activates human neurotensin receptor 1; P30989; 330,000 compounds, 0.17% hits; NTR1-U2OS beta-arrestin-GFP spot imaging, agonist mode; activation, % at 20 µM;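 active = activation at or above 40% of the spot to cytoplasm intensity ratio, with at least 20 cells analyzed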;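 note: 0% = DMSO without peptide and 100% = 100 nM NTR1 peptide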
TLR9-MyD88 cf – TLR9-MyD88 interaction inhibition, confirmation | shares compounds with TLR9-MyD88 block | CHO TLR9/MyD88 BLA complementation, CCF4 FRET ratio | AID 540250 | inhibition, % at 4.98 µM | 680 compounds, 51% hits;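 active = mean inhibition across three repeats above about 21% taken from the earlier screen, limit read from the data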;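 note: blue over green emission ratio reports constitutive TLR9 MyD88 association via BLA complementation; 0% = DMSO vehicle wells and 100% = clavulanate BLA inhibitor wells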
BLA counter-1 – non-selective beta-lactamase inhibitors in TLR9-MyD88 counter-screen. shares compounds with TLR9-MyD88 block. CHO-BLA cells, CCF4 FRET ratio, BLA reporter. inhibition, % at 4.98 µM. 680 compounds, 7% hits;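 active = mean inhibition above a 50% cutoff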;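 note: counterscreen of TLR9-MyD88 hits on CMV-driven BLA in CHO-K1 cells; 0% = DMSO alone and 100% = clavulanate blocking BLA; higher means less blue over green ratio so more BLA blockade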
TLR9 CHO cytotox – counter-screen for TLR9-MyD88 inhibitors: cytotoxicity in CHO cells; shares compounds with TLR9-MyD88 block; luminescence; inhibition, % at 4.98 µM; 680 compounds, 39% hits; AID 588336; in the data active = inhibition above about 11%
NOD2 RIPK2 conf – NOD2-RIPK2 interaction inhibition confirmed; inhibition, % at 4.98 µM; CHO cells, NOD2-RIPK2 BLA complementation, CCF4 FRET; AID 624370; shares compounds with NOD2-RIPK2 inh; 1,200 compounds, 70% hits;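 active = mean inhibition across replicates above a set limit taken from the earlier primary screen, cut at about 21% in these data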;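 note: 0% = DMSO-only wells and the high end = clavulanate BLA-blocked wells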
BLA counter-2 – NOD2-RIPK2 counterscreen BLA reporter activity; shares compounds with NOD2-RIPK2 inh; CHO BLA reporter, CCF4 FRET ratio; inhibition, % at 4.98 µM; 1,200 compounds, 57% hits;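 active = mean inhibition above the low-control mean inhibition plus three low-control SD, cut at about 11% in these data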;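 note: 0% = DMSO only wells and 100% = clavulanate high control wells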
The depositor's hits bear a star; x = no result given. An excerpt weighted towards active compounds, which were near 1.5% of everything screened.

SMILES	ABHD5 PLIN5 PPI	TLR9-MyD88 block	B2AR ag	NOD2-RIPK2 inh	TLR4-MyD88 BLA	NTR1 ag	TLR9-MyD88 cf	BLA counter-1	TLR9 CHO cytotox	NOD2 RIPK2 conf	BLA counter-2
CCCCC[C@@H](C)N1C[C@H](COCc2ccccc2)Oc2cc(N3CCC[C@H]3CO)ccc2S1(=O)=O	-6	x	x	2	x	x	x	x	x	x	x
CCOC(=O)[C@]12CCC=C1N(Cc1ccc3c(c1)OCO3)C(=O)[C@H](CC(=O)NCCCN1CCCC1=O)C2	3	x	x	-3	x	x	x	x	x	x	x
C[C@H](CO)N1C[C@H](C)[C@@H](CN(C)Cc2ccc(C(=O)O)cc2)Oc2ncc(-c3ccc(C(=O)N(C)C)cc3)cc2C1=O	2	-9	x	-5	x	x	x	x	x	x	x
CCOC(=O)[C@]12CCCC=C1N(Cc1ccccc1)C(=O)[C@H](CC(=O)NCCCN1CCCC1=O)C2	4	x	x	-7	x	x	x	x	x	x	x
O=C(Nc1nc2c(s1)CN(Cc1ccccc1)CC2)c1cccc(S(=O)(=O)N2CCc3ccccc32)c1	8	28*	-15	8	19	1	5	6	-2	x	x
Cc1cccc[n+]1CC(=O)/C=C1\N(C)c2ccccc2C1(C)C	-1	5	-29	-4	-3	-1	x	x	x	x	x
O=C(Sc1cccc2cccnc12)c1ccccc1Br	-24	24*	2	39*	x	8	22*	15	98*	41*	17*
Nc1ccc2nc3c(=O)n(C4CCCCC4)c(=O)[nH]c3nc2c1	-8	35*	-41	41*	x	-1	18	23	1	59*	66*
Cc1ccc(-c2cc(NC(=O)c3ccccc3)on2)cc1	-5	24*	3	-6	x	1	2	0	-2	x	x
CCOC(=O)C1=C(CSc2nc(-c3ccccc3)ccc2C#N)OC(N)=C(C#N)C1c1ccccc1 (centres undefined)	-9	32*	-22	36*	19	-2	6	6	20*	25*	25*
COc1ccc2c(C#N)c3ccccn3c2c1	-3	21*	0	11	24	0	5	8	7	x	x
COc1ccc(C2=CC(c3ccc(C)cc3)n3nnnc3N2)cc1 (centres undefined)	-5	26*	16	27*	8	2	5	7	-2	x	x
Nc1cc2sc(-c3ccc(C(=O)O)cc3)nc2cc1Cl	-1	24*	1	35*	6	3	10	11	14*	32*	40*
CCCCNc1c(-c2ccc(OC)c(Sc3ccc(OC)cc3)c2)nc2cnccn12	7	19	15	28*	x	17	x	x	x	33*	37*
CN(CCO)c1cccc2c1S(=O)(=O)N[C@H](Cc1ccccc1)CO2	-1	x	x	0	x	x	x	x	x	x	x
CC1CC2(CC(CN(C3CCCCC3)C3CCCCC3)OC2=O)C(=O)O1 (centres undefined)	0	x	x	-2	x	x	x	x	x	x	x
COc1ccc(C(C(=O)c2ccccc2)c2ccccc2)cc1 (centres undefined)	-4	x	x	-12	x	x	x	x	x	x	x
COc1ccc(C2=CC(c3ccc(OC)c(OC)c3)n3nnnc3N2)c(OC)c1 (centres undefined)	4	39*	-6	44*	4	-1	21*	26	8	3	7
COc1ccccc1C(=O)OCCc1ccccc1	7	-7	12	-10	x	x	x	x	x	x	x
COc1cc(/C=C/c2ccc3c(Br)cc(Br)c(O)c3n2)ccc1O	-7	26*	-10	34*	x	x	28*	29	49*	45*	55*
Cc1noc2ncnc(Sc3ccccc3Cl)c12	14	20	8	28*	10	2	x	x	x	23*	-6
S=C(NCCCN1CCOCC1)N1CCN(c2nc(-c3ccccc3)cs2)CC1	14	1	7	-8	-3	0	x	x	x	x	x
O=[N+]([O-])c1ccc(Sc2cccc[n+]2[O-])c2nonc12	86*	55*	8	89*	x	x	59*	9	101*	x	x
COc1ccc(/C=N/Nc2ccc([N+](=O)[O-])cc2)cc1O	7	37*	6	28*	x	1	28*	24	10	43*	47*
COCOc1ccc(-c2ncc(OC)nc2NC(=O)c2cc(C)oc2C)cc1	-7	x	x	3	x	x	x	x	x	x	x
SMILES	ABHD5 PLIN5 PPI	TLR9-MyD88 block	B2AR ag	NOD2-RIPK2 inh	TLR4-MyD88 BLA	NTR1 ag	TLR9-MyD88 cf	BLA counter-1	TLR9 CHO cytotox	NOD2 RIPK2 conf	BLA counter-2
CCOC(=O)C1=C(C)N=c2sc(=Cc3cc(Cl)c(OCC(=O)O)c(Cl)c3)c(=O)n2C1c1cccc(OC)c1 (centres undefined)	5	x	x	-2	x	x	x	x	x	x	x
CCN(CC)c1ccc(C=C2C(=O)OC(c3ccccc3)OC2=O)cc1 (centres undefined)	-2	8	2	7	5	1	x	x	x	x	x
CCN(CC)c1ccc(/C=C/C(=O)C2C(=O)C=C(C)OC2=O)cc1 (centres undefined)	2	21*	-75	23*	18	3	36*	38	11*	28*	47*
Cc1cc(C)c2nc(NNC(=O)c3cc(-c4cccs4)nc4ccccc34)sc2c1	6	25*	12	15	7	11	1	4	-2	x	x
Cc1ccc(Cc2c(-c3ccco3)nc3c4ccccc4ccn23)cc1	13	x	x	4	x	x	x	x	x	x	x
O=C(Nc1nc(-c2ccccc2)cs1)c1ccco1	5	-2	-7	2	x	5	x	x	x	x	x
CC(=O)Oc1ccc2cc(-c3nc4ccccc4n3C)c(=O)oc2c1	7	22*	-16	39*	12	-2	15	42	5	38*	59*
O=C(/C=C\c1ccccc1)Nc1ccc(NC(=O)c2ccco2)cc1	6	8	-19	-1	6	3	x	x	x	x	x
CCCCNC(=O)c1c(N)[nH]c(C(=O)c2ccccc2)c1-c1ccccn1	-26	x	x	0	x	x	x	x	x	x	x
COc1cc(CNC(=O)Nc2nnc([C@H]3C[C@H](O)[C@@H](CO)O3)s2)cc(OC)c1OC	10	x	x	2	x	x	x	x	x	x	x
